nsP2pro primary = inhibitors of chikungunya virus nsP2 protease | AID 1964107 | 31,000 tested, 1.1% active | FRET peptide cleavage, nsP2pro, fluorescence 1 h | Potency, µM (series often up to 24.9 µM), hits mostly inhibitors; further: nearly all actives have a fitted effect of over 60% in size
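Enzyme 150 nM, substrate 2.5 uM (both final); Tris-HCl 10 mM pH 8.0 + 0.01% Tween 20; cpd up to 25 uM, 7 pts; 15 min preinc., 1 h RT; fluorescence ex 525/em 598.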
nsP2 cell sec = inhibits CHIKV nsP2 protease in cells. shares compounds with nsP2pro primary. cell-based CHIKV nsP2 protease reporter assay. Potency, µM (top dose mostly 51.1 µM), hits mostly inhibitors. 450 tested, 10% active; further: nearly all actives have a fitted effect of over 70% in size
CHIKV NSP2 FL = inhibits full-length CHIKV NSP2 enzyme; shares compounds with nsP2pro primary; Full-length CHIKV NSP2 protease enzymatic counterscreen; Potency, µM (series often up to 50.7 µM), most hits filed as inhibitors; 410 tested, 39% active; AID 1964101; further: nearly all actives have a fitted effect of over 65% in size
Furin counterscr = human furin inhibition, counterscreen for nsP2pro inhibitors; shares compounds with nsP2pro primary; Recombinant human furin enzymatic counterscreen, fluorogenic substrate; 410 tested, 6% active; Potency, µM (series often up to 50.6 µM), actives largely listed as inhibitors; AID 1964102
Target sequence (P09958 whole entry, looked up): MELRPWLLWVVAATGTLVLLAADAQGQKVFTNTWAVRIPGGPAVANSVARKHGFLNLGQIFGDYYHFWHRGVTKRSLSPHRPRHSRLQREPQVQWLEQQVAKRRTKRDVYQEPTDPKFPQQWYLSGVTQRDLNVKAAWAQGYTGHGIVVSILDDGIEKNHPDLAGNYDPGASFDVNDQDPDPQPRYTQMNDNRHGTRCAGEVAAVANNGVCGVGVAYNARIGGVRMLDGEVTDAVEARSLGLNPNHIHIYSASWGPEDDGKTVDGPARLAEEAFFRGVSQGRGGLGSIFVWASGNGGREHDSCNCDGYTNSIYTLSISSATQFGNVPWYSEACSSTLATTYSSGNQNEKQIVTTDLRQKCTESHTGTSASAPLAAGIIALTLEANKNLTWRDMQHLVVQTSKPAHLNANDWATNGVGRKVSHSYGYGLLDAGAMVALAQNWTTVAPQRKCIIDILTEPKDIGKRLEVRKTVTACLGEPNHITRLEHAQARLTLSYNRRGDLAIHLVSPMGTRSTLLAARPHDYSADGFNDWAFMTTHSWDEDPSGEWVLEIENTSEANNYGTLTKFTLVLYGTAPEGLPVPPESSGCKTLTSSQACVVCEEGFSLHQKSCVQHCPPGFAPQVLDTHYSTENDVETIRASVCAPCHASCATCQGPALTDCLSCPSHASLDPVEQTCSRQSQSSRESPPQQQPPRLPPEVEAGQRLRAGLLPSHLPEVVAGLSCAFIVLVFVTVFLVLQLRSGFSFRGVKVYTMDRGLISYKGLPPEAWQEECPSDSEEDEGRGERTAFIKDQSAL
nsP2 NS23 pep = selectivity test for CHIKV nsP2 protease inhibitors: endogenous NS2/3 peptide; Purified CHIKV nsP2 protease, endogenous NS2/3 peptide cleavage; 410 tested, 34% active; shares compounds with nsP2pro primary; AID 1964103; Potency, µM (doses to about 51 µM), usual class: inhibitors; further: nearly all actives have a fitted effect of over 55% in size
Papain counter = papain protease inhibition, counterscreen for nsP2pro inhibitors | Potency, µM (series often up to 51 µM), actives largely listed as inhibitors | purified papain protease activity, enzymatic inhibition | 410 tested, 5% active | shares compounds with nsP2pro primary
nsP2pro confirm = CHIKV nsP2 protease inhibition, confirmatory qHTS. shares compounds with nsP2pro primary. CHIKV nsP2 protease enzymatic activity, qHTS. Potency, µM (top dose mostly 25.5 µM), usual class: inhibitors. 410 tested, 43% active. AID 1964105; further: nearly all actives have a fitted effect of over 75% in size
HCV NS3 counter = HCV NS3/4A protease inhibition, counterscreen | shares compounds with nsP2pro primary | HCV NS3/4A protease biochemical counterscreen | Potency, µM (top dose mostly 50.9 µM), actives largely listed as inhibitors | 410 tested, 20% active | AID 1964106; further: nearly all actives have a fitted effect of over 55% in size
Numbers stand for hits; - = inactive; ? = inconclusive. This excerpt belongs to a sample that is enriched for hits. The call rests on the fitted dose curve.

SMILES	nsP2pro primary	others
CN(C)C(=S)SC(=S)N(C)C	8.8µM	nsP2 cell sec=-;CHIKV NSP2 FL=29µM;Furin counterscr=-;nsP2 NS23 pep=-;Papain counter=-;nsP2pro confirm=7.1µM;HCV NS3 counter=?
C=CC(=O)Nc1cccc(Nc2nc(Nc3ccc(Oc4ccnc(C(=O)NC)c4)cc3)ncc2F)c1	-
[Hg+][c]1ccccc1	0.556µM	nsP2 cell sec=?;CHIKV NSP2 FL=1.03µM;Furin counterscr=1.03µM;nsP2 NS23 pep=3.66µM;Papain counter=-;nsP2pro confirm=0.283µM;HCV NS3 counter=0.231µM
C=C1C[C@H]2[C@@H]3CCC4=CC(=O)CC[C@@H]4[C@H]3CC[C@]2(C)[C@@]1(OC(C)=O)C(C)=O	-
O=C1CCN(Cc2cccc(F)c2)CCCOCCN1	-
Nc1cccc(-c2ccc(NC(=O)c3cccs3)cn2)c1	-
CC(C)c1cccc(C(C)C)c1O	-
Cc1ccc(OCCn2c(CCNC(=O)c3ccccc3N)nc3ccccc32)cc1	4.5µM	nsP2 cell sec=-;CHIKV NSP2 FL=0.52µM;Furin counterscr=21µM;nsP2 NS23 pep=1.6µM;Papain counter=-;nsP2pro confirm=1µM;HCV NS3 counter=0.52µM
O=C1CCCC2=C1C(c1c(Cl)cccc1Cl)N=C(Nc1nc3ccccc3o1)N2 (stereo not drawn)	-
COc1ccc(Cl)cc1CNCCSc1nnnn1-c1ccccc1	-
Cc1cc(C)nc(NC(=S)N2CCN(c3cccc(OC(F)F)c3)CC2)c1	-
C=C1C(=O)O[C@@H]2C3=C(C)CCC[C@]3(C)CC[C@@]12O	3.13µM	nsP2 cell sec=?;CHIKV NSP2 FL=?;Furin counterscr=-;nsP2 NS23 pep=18.3µM;Papain counter=-;nsP2pro confirm=?;HCV NS3 counter=-
O=C1C(Cl)=C(N2CCOCC2)C(=O)N1c1ccc(Cl)c(Cl)c1	?	nsP2 cell sec=?;CHIKV NSP2 FL=?;Furin counterscr=-;nsP2 NS23 pep=?;Papain counter=?;nsP2pro confirm=3.1µM;HCV NS3 counter=-
Cc1ccc(OCCn2c(CCNC(=O)c3ccccc3Br)nc3ccccc32)cc1	-
O=C1NC(=NC2CCCCC2)C2(CCN(CC3CCCCC3)C2)N1c1cccnc1 (stereo not drawn)	-
O=C(O)c1cccc(-c2noc(-c3cccc(F)c3)n2)c1	-
Fc1cc(Cl)cc(-c2ccc(CNc3nc(-c4ccccc4C(F)(F)F)nc4ccccc34)cc2)c1	-
O=C(CCC1CCCC1)Nc1ccc(-c2nnc3n2CCCC3)cc1	-
O=C(O)CCCCCCCCC(=O)O	-
CC12C=CC(=O)NC1CCC1C2CCC2(C)C(C(=O)Nc3cc(C(F)(F)F)ccc3C(F)(F)F)CCC12 (stereo not drawn)	-
CS(=O)(=O)c1ccc(CC(=O)N[C@H](c2ccccn2)C2CC(O)C2)cc1 (stereo partly drawn)	-
CCCN(Cc1cccs1)c1ncnc2ccc(-c3ccc4c(c3)OCO4)cc12	-
COc1cccc(C(=O)N2CCOC[C@H](Oc3ccccc3)C2)c1	-
CN(C(=O)/C=C/c1ccoc1)[C@@H]1CC[C@@]2(O)[C@H]3Cc4ccc(O)c5c4[C@@]2(CCN3CC2CC2)[C@H]1O5	-
CCc1ccc(-c2cc3n(n2)CCCN(C(=O)CCc2cc(Cl)no2)C3)cc1	-
SMILES	nsP2pro primary	others
Cc1ccc(OCCn2c(CCNC(=O)c3ccc(C(C)(C)C)cc3)nc3ccccc32)cc1	-
N[C@@H](CC(=O)Nc1ccc(Oc2cc(F)c(F)cc2Br)cc1)C(=O)O	-
CC1(C)OB(c2ccc(O)c3ncc(N4CCNCC4)cc23)OC1(C)C	-
Cc1ccnc(NC(=S)NCCNc2cccc(C(F)(F)F)c2)c1	-
O=C1c2ccccc2C(=O)c2oc(-c3cccnc3)nc21	3.1µM	nsP2 cell sec=?;CHIKV NSP2 FL=-;Furin counterscr=-;nsP2 NS23 pep=?;Papain counter=-;nsP2pro confirm=?;HCV NS3 counter=-
CCCCOc1ccc(C(=O)N2CCN(CCc3ccncc3)CC2)cc1	?	nsP2 cell sec=-
CN1CCN(C2=Nc3ccccc3Cc3ccccc32)CC1	-
